POLK inh – DNA polymerase kappa (human) inhibition. purified Pol kappa, fluorescent DNA synthesis assay, 10 min. Potency, µM (series often up to 107 µM), hits mostly inhibitors. hit rate 0.53% among 400,000. Q9UBT6. AID 588579
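10 nM Pol kappa was preincubated with compounds for 15 min at room temperature. Reaction started with 50 nM (final) substrate. Fluorescence read kinetically at 0 and 10 min.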
Pol iota inh – inhibitors of human DNA polymerase iota | Pol iota fluorescent replication assay, 10 min | Potency, µM (series often up to 115 µM), hits mostly inhibitors | hit rate 1% among 390,000 | AID 588590
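Pol iota at 10 nM preincubated 15 min with compounds at room temperature; reaction started with fluorescent substrate, 50 nM final. Fluorescence read kinetically at 0 and 10 min; buffer-only wells as negative control.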
Tb PGK inh – blocks T. brucei phosphoglycerate kinase; P07378; AID 602233; Potency, µM (series often up to 57.5 µM), actives largely listed as inhibitors; hit rate 0.043% among 380,000; PGK/GAPDH coupled, Kinase-Glo luminescence, 60 min; further: nearly all actives have a fitted effect of over 60% in size
Target sequence (P07378 whole entry, looked up): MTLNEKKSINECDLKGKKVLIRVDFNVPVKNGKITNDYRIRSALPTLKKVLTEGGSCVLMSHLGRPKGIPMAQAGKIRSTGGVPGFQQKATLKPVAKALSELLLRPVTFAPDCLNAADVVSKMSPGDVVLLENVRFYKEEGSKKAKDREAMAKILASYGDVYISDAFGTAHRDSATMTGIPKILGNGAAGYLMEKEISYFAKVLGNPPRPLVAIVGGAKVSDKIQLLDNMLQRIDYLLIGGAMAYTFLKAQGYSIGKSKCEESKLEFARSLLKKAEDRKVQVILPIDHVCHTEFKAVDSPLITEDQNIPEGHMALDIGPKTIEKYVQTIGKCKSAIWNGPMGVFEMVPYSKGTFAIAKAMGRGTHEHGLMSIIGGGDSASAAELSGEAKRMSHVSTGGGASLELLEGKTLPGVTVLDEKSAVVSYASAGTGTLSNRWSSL
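Recombinant glycosomal PGK reaction used 1,3-bisphosphoglycerate generated in-well by GAPDH (100nM final) in 100mM TEA pH 7.6, 5mM MgCl2, 0.01% Tween-20. After 60 minutes at room temperature, ATP was read by Kinase-Glo Plus luminescence end-point.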
FEN1 inh-1 – human FEN1 inhibition. P39748. Recombinant FEN1 flap cleavage, fluorescence, 15 min. Potency, µM (titrated, usually from 114 µM), most hits filed as inhibitors. hit rate 0.35% among 390,000; further: nearly all actives have a fitted effect of over 65% in size
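Reaction started by adding substrate (50 nM final) to 10 nM enzyme after 15 min room-temperature compound preincubation. Reads at 0 and 15 min, with data normalized and fitted to a four-parameter Hill equation.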
Pol eta inh-1 – DNA polymerase eta (human) inhibition. recombinant Pol eta, fluorescent DNA replication assay. Potency, µM (doses to about 114 µM), actives largely listed as inhibitors. hit rate 1.2% among 390,000. AID 588591. Q9Y253
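Pol eta (10 nM) was preincubated with compounds for 15 min at room temperature, after which fluorescent replication substrate (50 nM final) was added to start the reaction. Fluorescence was read kinetically at 0 and 10 min.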
Pol beta inh – DNA polymerase beta (human) inhibition; P06746; Pol beta primer extension/strand displacement, fluorescence kinetic; Potency, µM (titrated, usually from 114 µM), most hits filed as inhibitors; hit rate 1.3% among 340,000
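Enzyme-only controls used 10 nM Pol beta; buffer lacking enzyme served as negative control. Compound preincubated 15 min, then 50 nM substrate added; 0 and 10 min reads at room temperature.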
GALK confirm – galactokinase (human) inhibition, confirmation; purified GALK, Kinase-Glo ATP depletion luminescence; AID 2015; hit rate 70% among 150; shares compounds with Pol eta inh-1; Potency, µM (top dose mostly 115 µM), actives largely listed as inhibitors
Redox cycling – counter-screen for GALK inhibitors: redox cycling H2O2 generation | hit rate 40% among 150 | Phenol red-HRP H2O2 redox cycling, absorbance 600 nm | Potency, µM (doses to about 115 µM), hits mostly inhibitors | shares compounds with Pol eta inh-1
HEK293 tox – reduces HEK-293 cell viability in GALK counter-screen. HEK-293 viability, ATP luminescence (CellTiter-Glo), 24/48 h. shares compounds with Pol eta inh-1. Potency, µM (series often up to 46.1 µM), usual class: inhibitors. hit rate 10% among 170
Pol eta inh-2 – Pol eta (human) inhibition, cherry-pick confirmation | shares compounds with Pol eta inh-1 | Pol eta primer extension, TAMRA/BHQ fluorescence, 10 min | Potency, µM, hits mostly inhibitors | hit rate 64% among 2,600
FEN1 inh-2 – confirmation of human FEN1 inhibitors; FEN1 flap cleavage, TAMRA/BHQ2 fluorogenic DNA substrate; shares compounds with FEN1 inh-1; hit rate 79% among 880; Potency, µM, most hits filed as inhibitors; further: nearly all actives have a fitted effect of over 60% in size
Of the large screens only hits and unclear results are named; the others gave an inactive call (follow-up assays come after a bar, where shown). An excerpt weighted towards active compounds, which were near 2.4% of everything screened. The call rests on the fitted dose curve; in most records, active means well fitted curve in the direction sought with a large enough effect; inconclusive means small, poorly fitted or top-dose-only effect, or another doubt; inactive means no such curve, though single readings can be large; an effect the other way counts as inactive or inconclusive.

O=C(O)CCC(=O)NCCC1=c2ccccc2=N/C1=C\c1c(O)n(Cc2ccc(F)cc2)c(=S)[nH]c1=O	POLK inh inconclusive, Pol iota inh inconclusive, Pol eta inh-1 50.1µM | Pol eta inh-2 inconclusive
Cc1ccccc1-n1c(C)cc(/C=C2/C(=O)NC(=O)N(Cc3ccco3)C2=O)c1C	POLK inh inconclusive, Pol iota inh inconclusive, Pol eta inh-1 inconclusive (no result: Tb PGK inh) | FEN1 inh-2 inconclusive
CCN(C[C@H]1N[C@@](CC)(C(=O)OC)[C@H]2C(=O)N(Cc3ccccc3)C(=O)[C@@H]12)C(=O)Nc1ccc(Cl)cc1	none (no result: Pol beta inh)
C[C@]12CCC3C(CC[C@H]4C[C@H](O)CC[C@]34C)[C@@H]1CC[C@@H]2C(=O)CO (stereo not given in full)	none (no result: Pol iota inh, Tb PGK inh, FEN1 inh-1, Pol eta inh-1, Pol beta inh)
O=c1[nH]c(O)c(/C=C2/C=CC(c3cc(Cl)ccc3Cl)=N2)c(=O)[nH]1	FEN1 inh-1 inconclusive, Pol eta inh-1 17.8µM | Pol eta inh-2 inconclusive
C[C@]12CCC3C(CC[C@H]4C[C@@H](O)CC[C@]34C)C1CC[C@@H]2OC(=O)[C@H](N)CCCCN (stereo not given in full)	FEN1 inh-1 inconclusive (no result: Pol beta inh) | FEN1 inh-2 42.6
N#CC(C#N)=Cc1ccc(C=C(C#N)C#N)cc1	Pol iota inh inconclusive, Pol eta inh-1 44.7µM, Pol beta inh inconclusive | Pol eta inh-2 inconclusive | FEN1 inh-2 95.3
CN1C(=O)/C(=C\c2ccc(N3CCCCCC3)cc2)C(=O)NC1=S	none
Cc1cc(N2CCCCC2)nc2ccc(NC(=O)/C=C/c3ccc(OC(C)C)cc3)cc12	none
O=C1NC(=O)N(Cc2ccccc2)C(=O)/C1=C\C=C\c1ccco1	POLK inh 35.5µM, Pol iota inh 15.8µM, FEN1 inh-1 inconclusive, Pol eta inh-1 17.8µM, Pol beta inh 20µM | Pol eta inh-2 75.7 | FEN1 inh-2 inconclusive
CCC(=O)Nc1ccccc1	none
Cc1cc(N2CCCC2)ccc1C=C(C#N)C#N	none
O=c1oc2ccccc2c(O)c1C(c1ccc([N+](=O)[O-])cc1)c1c(O)c2ccccc2oc1=O	POLK inh inconclusive, Pol iota inh inconclusive, Pol eta inh-1 20µM, Pol beta inh 50.1µM | GALK confirm 26.6µM | Redox cycling inactive | HEK293 tox inactive
COc1cc(O)c(C(=O)O)c(-c2cc(O)c(O)cc2C)c1	POLK inh inconclusive, Pol iota inh inconclusive, FEN1 inh-1 inconclusive, Pol eta inh-1 10µM, Pol beta inh 20µM | Pol eta inh-2 inconclusive
CC1=Nc2ccccc2/C1=C/c1c(O)[nH]c(=O)[nH]c1=O	Pol iota inh inconclusive

Source: PubChem (National Center for Advancing Translational Sciences (NCATS))
